The values that follow come from ChEMBL document CHEMBL3433997, “St. Jude Leishmania screening dataset” (2016).

Sequence of Solute carrier family 2, facilitated glucose transporter member 1 (Homo sapiens) (P11166 whole entry): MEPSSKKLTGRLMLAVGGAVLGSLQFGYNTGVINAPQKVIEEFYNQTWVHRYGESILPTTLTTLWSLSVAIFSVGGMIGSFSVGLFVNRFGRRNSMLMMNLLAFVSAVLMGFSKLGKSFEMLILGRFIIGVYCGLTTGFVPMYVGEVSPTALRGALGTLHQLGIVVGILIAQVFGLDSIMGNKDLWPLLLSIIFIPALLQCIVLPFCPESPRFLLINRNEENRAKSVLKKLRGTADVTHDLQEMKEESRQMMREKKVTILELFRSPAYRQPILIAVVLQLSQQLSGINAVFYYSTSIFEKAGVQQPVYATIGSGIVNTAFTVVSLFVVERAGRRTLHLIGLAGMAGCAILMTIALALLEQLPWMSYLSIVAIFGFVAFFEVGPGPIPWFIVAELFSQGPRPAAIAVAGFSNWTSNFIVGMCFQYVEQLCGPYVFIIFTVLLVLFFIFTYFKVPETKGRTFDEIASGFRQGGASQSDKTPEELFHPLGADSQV

The assay has as its target Solute carrier family 2, facilitated glucose transporter member 1 (Homo sapiens) (UniProt P11166). The assay is described as follows: ST_JUDE_LEISH: Cytotoxicity at 2uM final concentration against transgenic Leishmania Mexicana promastigotes LmGLUT1 that are glucose transport deficient and complemented with the human glucose transporter GLUT1. Activity is measured by DNA content using SYBR green in vitro. It counts as functional.
On to `c1ccc2c(CNCCCCCCNCc3c(OCC4CC4)ccc4ccccc34)c(OCC3CC3)ccc2c1`, for which the inhibition was 51.5%.

Consider `COc1ccc2nccc([C@@H](O)CN3CCC(NCc4cc5ccccc5o4)CC3)c2c1`, for which the inhibition was determined as 10.1%.

On to `CC1=C(C(=O)Nc2cc3cn[nH]c3cc2F)C(c2cccc(NS(C)(=O)=O)c2)CC(=O)N1` (centres undefined), for which the inhibition amounted to 2.54%. Regarding `Cc1c(C(=O)C2CC2CN2CCC(N3CCCCC3)CC2)sc2ccccc12` (centres undefined), the inhibition worked out at 2.43%.

For `CCCCN(CCCC)CCNC(=O)c1cccc(NC(=O)N2CCc3cc(SC)c(C(F)(F)F)cc32)c1`, the inhibition was determined as 3.07%. `CN(CCc1ccccc1)c1ncc(-c2ccccc2CNCc2ccccc2O)cn1`: the inhibition turned out to be 0.08%. The value for `Cc1cc(-c2cccc3c(C(=O)N4CCc5cc6nccc(N7CCCN(C)CC7)c6cc54)cccc23)cc(C)n1` was -0.39%; that for `CCOc1cc2ncnc(Nc3ccc(OCc4ccccc4Br)c(OC)c3)c2cc1OCC` was 5.55%; that for `COc1cccc(CCNc2nc(NCc3ccccc3)c3cc(OC)c(OC)cc3n2)c1` was 7.51%.

As for `COc1cc(C)nc2ccc(NC(=O)Nc3cccc4ccccc34)cc12`, the inhibition was 3.38%. To `O=C(NCCCN1CCC(NC(=O)c2ccc(-c3cccnc3)cc2)CC1)c1ccc(Cl)c(Cl)c1` belongs 2.51%. To `COc1ccc(C(=O)N2CCC3(CC2)C(=O)N(CC(=O)NCC2CCCCC2)CN3c2ccccc2)c(OC)c1` belongs 5.13%; to `O=C(c1cc(-c2cccs2)n[nH]1)N1CCN(S(=O)(=O)c2ccc(Cl)cc2)CC1`, 2.31%; to `O=C(Nc1ccc(F)c(Cl)c1)NC1CCN(c2ccnc3cc(Cl)ccc23)C1` (centres undefined), 6.4%. The value for `CSC1=NC(=Nc2c(C)cccc2C)C2(CCCCC2)N1c1ccccc1Cl` was -1.1%; that for `CC1CCN(c2nc(C(=O)NCCc3ccc(Cl)c(Cl)c3)c(C(C)C)s2)CC1` was 0.93%; that for `NC1CCN(Cc2ccc(-c3ccc(-c4nc5cc(F)ccc5[nH]4)s3)cc2)C1` (centres undefined) was 0.37%.

Regarding `Nc1cc(C(F)(F)F)ccc1Cl`, the inhibition was -1.56%. The value for `O=C(NCCCCNCC(Cc1cccc(O)c1)c1ccccc1)c1ccc(NC(=O)c2ccc(Cl)cc2)cc1` (centres undefined) was -0.19%; that for `CC(=O)Nc1cccc(C(=O)Nc2ccc(-c3ccc(-c4nc5cccc(C)c5[nH]4)s3)cc2)c1` was -0.38%; that for `CCN(CC)CCCNc1ncc2c(-c3ccc(NC(=O)Nc4cc(C(F)(F)F)ccc4F)cc3)nn(C)c2n1` was 4.51%. `Nc1ncc(Cc2cc(Cl)c(N)c3ncccc23)c(N)n1`: the inhibition came out at 2.6%.

As for `Cc1nc(NCc2ccccc2)cc(NCC(O)c2ccc(O)cc2)n1` (centres undefined), the inhibition stood at 8.37%. As to `CCOc1ccc2c(c1)OC(c1ccccc1)(C(F)(F)F)NC2=O` (centres undefined), the inhibition was found to be 0.56%. The value for `Fc1cccc(COc2ccc(Nc3ncnc4sc(C#C[C@H]5CC[C@H](CN6CCOCC6)N5)cc34)cc2Cl)c1` was 0.36%. To `O=C(Nc1ccc2nc3n(c(=O)c2c1)CCCCC3)C(=O)N1CCC(Cc2ccccc2)CC1` belongs -0.67%. To `Clc1ccc2c(N3CCN(CCN4CCN(c5ccnc6cc(Cl)ccc56)CC4)CC3)ccnc2c1` belongs 0.09%. Take `CCN(CC)CCCC(C)Nc1nc(C=Cc2ccc(Br)cc2)nc2cc(Cl)ccc12` (centres undefined): the inhibition came to 11%. To `CC(C)Oc1cc(-c2ccc(S(C)(=O)=O)cc2)nc(N(Cc2cccc(F)c2F)Cc2cccc(F)c2F)n1` belongs -1.85%.

Take `CC(CN(C)C)C(=O)Nc1cccc(-c2ccc(-c3nc4cc(F)ccc4[nH]3)s2)c1` (centres undefined): the inhibition turned out to be 3.85%. The value for `O=C(Nc1ccc(N2CCC(Nc3ccccn3)CC2)cc1)c1cnc(Cl)c(Cl)c1` was 18%. The value for `c1cc(CNCCc2ccncc2)cc(-c2ccc(-c3nc4ccccc4[nH]3)cc2)c1` was 1.46%. To `Cc1n[nH]c2ccc(-c3cc(OC[C@@H](N)Cc4ccccc4)cnc3-c3cc4ccccc4s3)cc12` belongs 8.58%; to `O=C(Nc1ccc2c(c1)OCO2)NC1CCN(c2ccnc(Nc3ccc(F)cc3)n2)C1` (centres undefined), 0.34%; to `Cc1cc(O)nc(NC(=N)NOCc2ccccc2)n1`, -1.66%. On to `CCCCCCn1c2c(c(=N)c3c1CCC3)CCCC2`, for which the inhibition was 78.2%. The value for `CN(C)Cc1c(O)ccc2[nH]c(-c3ccc(OC(F)(F)F)cc3)nc12` was 3.92%; that for `COc1ccc2c(=NN=Cc3cccc(F)c3)cc(C)[nH]c2c1` was -1.29%.

As for `O=C(Nc1ccc(S(=O)(=O)N2CCCCC2)cc1)c1cc(-c2ccccc2O)n[nH]1`, the inhibition came out at 11.8%.

As usually defined, the inhibition is the change of the read-out against control, counted positive when it falls.
